Measurements published in PubChem BioAssay AID1159580 (chemical genetic matrix, 2015).
Where “and” joins values, the source holds several entries; their conditions need not be identical. Equal values may be shown once. In all, about 5,500 compounds went through this assay and about 2,000 (36%) were called active. Another 18% or so got no clear call; they are omitted. Rule as the data show it: active = normalized growth mostly below about 0.91 (no sharp cut-off); inconclusive = no clear call, values can overlap the other calls; inactive = mostly above about 0.92. Some of the results follow.

Experiment: chemical genetic growth profiling, strain panel (AID 1159580);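 also: tested at 20 µM; growth read once vehicle control cultures reached saturation at 30 °C; 1 = growth at the plate median or of vehicle wells; lower values mean less growth of the strain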
Conditions: S. cerevisiae deletion strains, growth OD

Measured: normalized growth

Cn1c(=O)c2c(ncn2CCO)n(C)c1=O
inactive: locus YAL013W, strain DEP1, stronger effect = lower value 1 | locus YAL021C, strain ccr4, stronger effect = lower value 1.02 | locus YAL026C, strain drs2, stronger effect = lower value 1.02 | locus YAL030W, strain snc1, stronger effect = lower value 1.02 | locus YBL061C, strain skt5, stronger effect = lower value 1.03 | locus YBR009C, strain hhf1, stronger effect = lower value 1.02 | locus YBR021W, strain FUR4, stronger effect = lower value 1.04 | locus YBR023C, strain chs3, stronger effect = lower value 1.01 | locus YBR171W, strain sec66, stronger effect = lower value 1.03 | locus YBR229C, strain ROT2, stronger effect = lower value 1 | locus YBR231C, strain swc5, stronger effect = lower value 1.02 | locus YBR279W, strain paf1, stronger effect = lower value 1.02 | locus YCL011C, strain gbp2, stronger effect = lower value 1.02 | locus YCL016C, strain dcc1, stronger effect = lower value 1.01 | locus YCL029C, strain bik1, stronger effect = lower value 1.02 | locus YCL061C, strain MRC1, stronger effect = lower value 1.02 | locus YCL069W, strain vba3, stronger effect = lower value 1.02 | locus YCR088W, strain abp1, stronger effect = lower value 1.02 | locus YDL005C, strain med2, stronger effect = lower value 1.02 | locus YDL035C, strain GPR1, stronger effect = lower value 0.997 | locus YDL040C, strain nat1, stronger effect = lower value 1.01 | locus YDL074C, strain BRE1, stronger effect = lower value 1.04 | locus YDL101C, strain DUN1, stronger effect = lower value 1.02 | locus YDL134C, strain PPH21, stronger effect = lower value 1 | locus YDL185W, strain tfp1, stronger effect = lower value 1 | locus YDL192W, strain arf1, stronger effect = lower value 1.01 | locus YDR001C, strain nth1, stronger effect = lower value 1.02 | locus YDR069C, strain doa4, stronger effect = lower value 1.03 | locus YDR101C, strain arx1, stronger effect = lower value 1.01 | locus YDR137W, strain rgp1, stronger effect = lower value 1.04 | locus YDR150W, strain NUM1, stronger effect = lower value 1 | locus YDR159W, strain sac3, stronger effect = lower value 1.02 | locus YDR162C, strain NBP2, stronger effect = lower value 1.01 | locus YDR195W, strain ref2 0.995 | locus YDR297W, strain sur2, stronger effect = lower value 1 | locus YDR318W, strain mcm21, stronger effect = lower value 1 | locus YDR334W, strain swr1, stronger effect = lower value 1.02 | locus YDR335W, strain msn5, stronger effect = lower value 1.02 | locus YDR388W, stronger effect = lower value 0.998 | locus YDR392W, strain spt3, stronger effect = lower value 1.03 | locus YDR502C, strain sam2, stronger effect = lower value 0.978 | locus YEL003W, strain gim4, stronger effect = lower value 1.02 | locus YEL037C, strain rad23, stronger effect = lower value 1.05 | locus YEL061C, strain CIN8 (second series), stronger effect = lower value 1.02 | locus YEL061C, strain CIN8, stronger effect = lower value 1 | locus YER015W, strain faa2, stronger effect = lower value 1.02 | locus YER016W, strain bim1, stronger effect = lower value 1.01 | locus YER110C, stronger effect = lower value 1.01 | locus YER111C, strain swi4, stronger effect = lower value 1.03 | locus YER155C, strain BEM2 (second series), stronger effect = lower value 1.04 | locus YER155C, strain BEM2, stronger effect = lower value 1.01 | locus YER167W, strain BCK2, stronger effect = lower value 0.979 | locus YFR010W, strain ubp6, stronger effect = lower value 1.02 | locus YGL078C, strain dbp3, stronger effect = lower value 0.994 | locus YGL086W, strain mad1, stronger effect = lower value 0.986 | locus YGL167C, strain pmr1, stronger effect = lower value 1.02 | locus YGL173C, strain kem1, stronger effect = lower value 1.03 | locus YGL227W, strain vid30, stronger effect = lower value 1 | locus YGL240W, strain doc1, stronger effect = lower value 1.02 | locus YGL248W, strain PDE1, stronger effect = lower value 1.01 | locus YGL253W, strain hxk2, stronger effect = lower value 1.02 | locus YGR078C, strain PAC10, stronger effect = lower value 1.02 | locus YGR135W, strain pre9, stronger effect = lower value 0.971 | locus YGR229C, strain SMI1, stronger effect = lower value 0.99 | locus YGR252W, strain gcn5, stronger effect = lower value 0.912 | locus YHR013C, strain ard1, stronger effect = lower value 1.04 | locus YHR027C, strain rpn1, stronger effect = lower value 1 | locus YHR030C, strain SLT2, stronger effect = lower value 0.999 and 0.984 | locus YHR079C, strain IRE1 (second series), stronger effect = lower value 1.01 | locus YHR079C, strain IRE1, stronger effect = lower value 0.974 | locus YHR094C, strain hxt1, stronger effect = lower value 0.998 | locus YHR129C, strain ARP1, stronger effect = lower value 1.02 | locus YHR142W, strain chs7, stronger effect = lower value 1.02 | locus YHR200W, strain rpn10, stronger effect = lower value 0.994 | locus YIL066C, strain RNR3, stronger effect = lower value 1.01 | locus YIL073C, strain SPO22, stronger effect = lower value 0.927 | locus YIL125W, strain kgd1, stronger effect = lower value 0.988 | locus YIR030C, strain dcg1, stronger effect = lower value 1.01 | locus YJL092W, strain hpr5, stronger effect = lower value 1.02 | locus YJL095W, strain BCK1 (second series), stronger effect = lower value 1 | locus YJL095W, strain BCK1, stronger effect = lower value 1.04 and 0.969 | locus YJL115W, strain asf1, stronger effect = lower value 1.02 | locus YJL129C, strain trk1, stronger effect = lower value 1.04 | locus YJL134W, strain LCB3, stronger effect = lower value 1.01 | locus YJL154C, strain vps35, stronger effect = lower value 1.02 | locus YJL164C, strain tpk1, stronger effect = lower value 1.02 | locus YJL166W, strain qcr8, stronger effect = lower value 1.02 | locus YJL168C, strain set2, stronger effect = lower value 1.01 | locus YJL187C, strain SWE1 (second series), stronger effect = lower value 1.03 | locus YJL187C, strain SWE1, stronger effect = lower value 1.01 | locus YJR043C, strain POL32, stronger effect = lower value 1.03 | locus YJR066W, strain TOR1, stronger effect = lower value 0.909
